# Measured values as given in ChEMBL document CHEMBL3988442, “University of Dundee, Small-Polar-MMV Screening Library” (2021).
# Legend:
# [1] = biological target: T1, Aspartate--tRNA(Asp/Asn) ligase (Mycobacterium tuberculosis (strain ATCC 25618 / H37Rv)) (UniProt P9WFW3); experiment: Assay for Asp RNA synthetase-1 from Mycobacterium tuberculosis; assay type: functional; set-up: scale not given: direction of the effect not stated beside the values; conditions: 30 µM; further: in the data most compounds retested in dose-response had high values
# T1 sequence (whole entry): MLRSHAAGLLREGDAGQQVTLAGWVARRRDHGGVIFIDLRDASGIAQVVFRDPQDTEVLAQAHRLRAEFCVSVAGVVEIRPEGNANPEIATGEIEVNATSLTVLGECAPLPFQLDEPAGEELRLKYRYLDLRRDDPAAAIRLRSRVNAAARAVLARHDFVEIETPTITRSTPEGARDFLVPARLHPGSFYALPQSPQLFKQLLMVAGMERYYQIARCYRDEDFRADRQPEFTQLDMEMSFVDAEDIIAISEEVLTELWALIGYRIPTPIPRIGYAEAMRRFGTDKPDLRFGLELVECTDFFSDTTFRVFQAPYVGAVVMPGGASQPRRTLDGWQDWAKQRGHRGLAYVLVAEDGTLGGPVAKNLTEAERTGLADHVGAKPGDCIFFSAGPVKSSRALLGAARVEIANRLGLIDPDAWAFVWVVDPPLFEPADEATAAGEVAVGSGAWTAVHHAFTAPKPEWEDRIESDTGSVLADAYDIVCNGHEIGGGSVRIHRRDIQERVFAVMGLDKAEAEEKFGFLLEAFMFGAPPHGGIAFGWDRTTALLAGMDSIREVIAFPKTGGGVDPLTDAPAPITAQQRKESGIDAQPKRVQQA
# [2] = biological target: Shiga toxin 2 (Escherichia coli O157:H7) (UniProt P09385+P09386); experiment: E. coli 0.157:H7 Shiga Toxin SOP - stx2 screening assay; assay type: functional; set-up: scale not given: direction of the effect not stated beside the values; conditions: 30 µM
Compound,Percent Effect [1] [%],Percent Effect [2] [%]
c1cncc(COCC2CN(Cc3ccco3)Cc3ccnn3C2)c1 (stereo not drawn),1.51,-12.8
Cc1cnc(C(=O)N2CCCC(n3ccnc3C)C2)cn1 (stereo not drawn),-3.23,-18.1
CCN(Cc1ccco1)C(=O)Nc1cc(C(F)(F)F)c[nH]c1=O,3.71,34.2
COc1c(CNCc2ccc(C(=O)NC3CC3)cc2)c(C)nn1C,-3.68,-14.2
c1ccc(-n2cc(CN3CCCC(Cn4cncn4)C3)nn2)cc1 (stereo not drawn),-9.82,-48.9
COc1ccc(NCc2nc(=O)n(CCC(C)C)[nH]2)cc1,-2.01,5.42
CCOCCNc1nc(C2CCCC2)nc2c1cnn2C,5.12,1.57
CC(=O)NCC(=O)N1C[C@H](OCc2cccnc2)[C@H]2COC[C@H]21,-1.31,-22.3
COc1ccc(-c2nc(CN3CCN(CCO)CC3)co2)cc1,-0.607,-96.9
CC(C)n1cnc2c1C(C(=O)NCCC#N)N(Cc1ccccc1)CC2 (stereo not drawn),-1.11,-31.8
CC(C)N1CCC(Cc2cc(-c3cccc(C(=O)O)c3)ncn2)C1 (stereo not drawn),-2.43,2.16
Cc1noc(C)c1CCC(=O)N1CCN(CCn2cccn2)CC1,-5.26,-11.4
Cc1cnn(CC2CCCN2C(=O)c2ccc3[nH]nnc3c2)c1 (stereo not drawn),-3.83,-49.7
COCCNC(=O)[C@H]1C[C@@H]2CCN(c3nncs3)C[C@H]2O1,1.82,-18.8
COCCO[C@H]1CCN(C(=O)C2CCOCC2)[C@H]1Cc1ccncc1,4.84,-17.6
CC(O)CN1CCN(C(=O)c2cccn2Cc2ccncc2)CC1 (stereo not drawn),-3.51,13.7
CNC(=O)CC1CCN(Cc2nc(-c3ccc(SC)cc3)oc2C)CC1,-1.17,-3.87
Cc1nc(CN(C)C2CCN(CC3CCCCC3)C2)no1 (stereo not drawn),-2.62,-9.5
Cc1nnc(C2Cc3ccccc3CN2Cc2ncc(C(C)(C)C)o2)o1 (stereo not drawn),0.807,8.47
CCOC[C@H]1CC[C@H]2[C@H](CCN2C(=O)c2ccncc2F)O1,5.35,-0.318
Cc1nnc(N2CC[C@H]3C[C@@H](C(=O)NC4CCCC4)O[C@H]3C2)s1,0.29,-4.68
O=C(c1cc(=O)[nH]c(=O)[nH]1)N1CCCCC1c1nc2cc(F)ccc2[nH]1 (stereo not drawn),-0.139,9.59

Compound,Percent Effect [1] [%],Percent Effect [2] [%]
Cc1cc(C)c(CNC(=O)NCC(c2ccccc2)N(C)C)c(=O)[nH]1 (stereo not drawn),4.47,23.9
O=C(c1ccoc1)N1CC[C@@H]2[C@H]1CCC(=O)N2c1ccccc1,1.49,1.4
CC(C)(C)c1nnc(CN2CCOC(Cn3cncn3)C2)o1 (stereo not drawn),0.0111,8.96
CS(=O)(=O)NC[C@@H]1OC[C@H]2CN(C(=O)c3ccc[nH]3)CC[C@H]21,3.32,0.898
CCn1c(C2CCCN(Cc3nccn3CCOC)C2)nn(C)c1=O (stereo not drawn),4.25,5.34
O=C(c1cccc(F)c1)N1CCOC(c2nc(-c3ncccn3)no2)C1 (stereo not drawn),-5.54,3.39
O=C(Nc1cccnc1)[C@H]1C[C@@H]2CN(C(=O)NC3CCCC3)C[C@H]1O2,2.61,-2.93
CCCn1nc(C2CCNCC2)n(Cc2ccccc2)c1=O,-5.32,-6.93
Cc1ccc(C)c(-n2ccc3nc(N4CCCC4)ncc3c2=O)c1,-4.04,-36.3
CCOCC(=O)N1C[C@@H]2COC[C@H](c3nc(C)no3)[C@@H]2C1,2.15,-13.8
Cn1cc(N2CC3(CCN(CC4CCOCC4)CC3)OCC2=O)cn1,-2.85,-32.8
O=C(NCC1CC1)[C@H]1C[C@H]2OCC[C@H]2N(CCc2ccccc2)C1,3.44,2.56
Cc1nc(NCc2cccnc2)c2c(n1)c(C)nn2C,10.4,-31.1
Cc1cnn(CCNCc2cccnc2)c1,-0.568,-3.36
CC(C)NC(=O)C1CN(C(N)=O)Cc2ccnn2C1 (stereo not drawn),-3.46,-5.82
CN(C)c1ccc(CN(CCCn2ccnc2)Cc2c[nH]cn2)cc1,0.194,-38.9
COc1ccnc(N2CCN(C(=O)Cc3ccc(C)s3)CC2)n1,2.36,5.8
CCOC(=O)CN1CCC(C(=O)c2cc(F)ccc2F)CC1,-0.233,-13.5
O=C(Nc1ccccc1F)N1CCN(Cc2noc(C3CC3)n2)CC1,1.99,-11.6
CCCS(=O)(=O)N1CCN(c2ccnc(N3CCCC3)n2)CC1,2.06,-50.6
O=C(NCc1nnc2n1CCC2)N(Cc1ccco1)C1CC1,1.06,-5.54
COCc1nc(C(=O)N2CCCC2c2ccccc2C)cs1 (stereo not drawn),-0.975,-12.9
